# Screening results: PubChem BioAssay, National Center for Advancing Translational Sciences (NCATS)
# Most compounds without a hit are left out; they make up all but 1.4% or so of the library.
# RXFP1 antag – blocks the human relaxin receptor RXFP1; AID 1259400; HEK293-RXFP1, relaxin-stimulated cAMP HTRF, 30 min; active compounds read low; activity change, negative = inhibition, % at 57.5 µM; Q9HBX9; 350,000 tested, 0.59% active;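 active means activity change of -60% or lower, but not beyond a set lower limit; inconclusive means change between -60% and -40%, or beyond the set limit; inactive means change above -40%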; further: on the % scale 0 is the no-effect control and ±100 the full control effect
# KCNH2 WT inh – blocks the wildtype human KCNH2 potassium channel | Q12809 | U2OS, BacMam KCNH2, thallium flux FluxOr; active compounds read low | activity change, % at 1.84 µM | 340,000 tested, 0.37% active | AID 720551;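 active means maximum activity change below -70%; inconclusive means maximum activity change between -70% and -50%; inactive means maximum activity change above -50%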; further: on the % scale 0 is the no-effect control and ±100 the full control effect
# Target sequence (Q12809 whole entry, looked up): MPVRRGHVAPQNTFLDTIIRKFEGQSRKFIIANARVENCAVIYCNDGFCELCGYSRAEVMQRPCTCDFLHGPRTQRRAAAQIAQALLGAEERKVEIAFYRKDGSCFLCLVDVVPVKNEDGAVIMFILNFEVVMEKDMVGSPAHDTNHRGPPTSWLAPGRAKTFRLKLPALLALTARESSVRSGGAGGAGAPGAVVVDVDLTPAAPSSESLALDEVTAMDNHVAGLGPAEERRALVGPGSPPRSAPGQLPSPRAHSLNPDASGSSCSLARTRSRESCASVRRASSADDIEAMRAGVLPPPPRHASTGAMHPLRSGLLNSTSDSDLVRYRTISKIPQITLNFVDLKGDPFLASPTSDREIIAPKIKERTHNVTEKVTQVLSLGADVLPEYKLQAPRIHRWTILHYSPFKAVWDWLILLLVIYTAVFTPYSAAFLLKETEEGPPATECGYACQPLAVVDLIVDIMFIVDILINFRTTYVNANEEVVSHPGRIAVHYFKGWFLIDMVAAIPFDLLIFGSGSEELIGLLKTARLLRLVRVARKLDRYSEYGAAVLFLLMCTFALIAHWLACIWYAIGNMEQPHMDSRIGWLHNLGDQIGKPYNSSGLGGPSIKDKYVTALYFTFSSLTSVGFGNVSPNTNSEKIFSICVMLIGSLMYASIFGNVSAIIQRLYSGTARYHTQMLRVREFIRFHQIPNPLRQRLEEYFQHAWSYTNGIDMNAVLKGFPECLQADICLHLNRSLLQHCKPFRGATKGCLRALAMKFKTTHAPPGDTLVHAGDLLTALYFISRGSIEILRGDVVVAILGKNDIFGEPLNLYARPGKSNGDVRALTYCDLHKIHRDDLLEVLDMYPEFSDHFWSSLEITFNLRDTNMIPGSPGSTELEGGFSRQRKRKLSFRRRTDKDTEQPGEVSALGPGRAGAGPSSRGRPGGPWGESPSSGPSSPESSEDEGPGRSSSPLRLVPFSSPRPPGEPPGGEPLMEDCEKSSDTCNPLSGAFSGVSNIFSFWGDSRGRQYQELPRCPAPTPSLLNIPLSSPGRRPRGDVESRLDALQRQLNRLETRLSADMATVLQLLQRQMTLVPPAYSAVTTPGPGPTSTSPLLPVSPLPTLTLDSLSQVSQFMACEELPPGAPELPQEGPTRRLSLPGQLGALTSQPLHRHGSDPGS
#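 U2OS cells were transduced with wild-type KCNH2 virus (2.03 x 10^8 / mL) for 4 h at room temperature, then cultured overnight at 37 C. Thallium flux was read with FluxOr dye. Rate constants were normalized to DMSO controls.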
# GRP78 ERSR act – induces the endoplasmic reticulum stress response in human glioma cells; U87-MG GRP78 promoter luciferase reporter, 16 h; Potency, µM, for inactives: at the highest dose activation, hits mostly activators; 420,000 tested, 0.02% active; AID 602332; further: potency means the concentration at half of the fitted maximal effect; series mostly up to about 76 µM; % of control where 0% means no effect; nearly all actives have a fitted effect of over 35% in size
#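 ERSR induction read as luciferase luminescence (Bright-Glo, 10 min at room temperature) in stably transfected human U87-MG glioma cells exposed to compounds for 16 h, using GRP78 as sensor.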
# RXFP1 ag – RXFP1 (human) receptor agonism; Q9HBX9; HEK293T-RXFP1 cAMP TR-FRET, 30 min; response scale: percent of porcine relaxin response, buffer zero; Potency, µM (highest dose often 57.5 µM), without a hit: top-dose activation, actives largely listed as activators; 370,000 tested, 0.3% active; AID 2676; further: potency means the concentration at half of the fitted maximal effect; on the % scale 0 is the no-effect control and ±100 the full control effect; nearly all actives have a fitted effect of over 60% in size
#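 cAMP rise read by TR-FRET after 30 min, 37C compound exposure (up to 58 uM) in RXFP1-transfected HEK293 cells with Ro 20174 present. EC50 from Hill-equation fits, with 29 nM porcine relaxin as 100% and buffer as basal.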
# PTHR1 ag – agonists of human PTHR1 parathyroid hormone receptor; 410,000 tested, 0.075% active; Q03431; Potency, µM (series often up to 115 µM), without a hit: at the top dose activation, usual class: activators; HEK293 GP2 PTHR1 cells, GloSensor cAMP luminescence, 1 h; further: potency means the concentration at half of the fitted maximal effect; nearly all actives have a fitted effect of over 55% in size
#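 HEK-293-derived GP2 cells expressing PTHR1 and a GloSensor cAMP reporter, 3,000/well, plated overnight, given luciferin plus IBMX (each 0.5 mM as added) for 1 h at 37 °C, then compound for 1 h at 37 °C. Luminescence was read after 15 min at room temperature.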
# KCNH2 3.1 block – inhibitors of human KCNH2 3.1 potassium channel isoform; AID 720553; U2OS KCNH2 3.1, thallium flux FluxOr; active compounds read low; activity change, % (tested at about 1.8 µM); 340,000 tested, 0.95% active;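 active means maximum activity change below -70%; inconclusive means maximum activity change from -70% to -50%; inactive means maximum activity change above -50%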;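 further: thallium influx rate constant from kinetic fluorescence after stimulation buffer; on the % scale 0 is the no-effect control and ±100 the full control effect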
#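 Thallium flux via FluxOr fluorescence (Red40 quencher, 45 min loading) in U2OS cells virally expressing the KCNH2 3.1 isoform (1.77 x 10^8 /mL virus, overnight at 37 C). Rate constants from 2-min kinetic reads post-stimulation, normalised to positive and negative controls.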
# * = called active by the depositor; i = inactive; ? = inconclusive; . = no result shown; + = active, no number; [ ] = another dose, or the depositor's remark. Unless noted, the call rests on the fitted dose curve; in most records, active means well fitted curve in the direction sought with a large enough effect; inconclusive means small, poorly fitted or top-dose-only effect, or another doubt; inactive means no such curve, though single readings can be large; an effect the other way counts as inactive or inconclusive.
SMILES,RXFP1 antag,KCNH2 WT inh,GRP78 ERSR act,RXFP1 ag,PTHR1 ag,KCNH2 3.1 block
Cc1cc2c(cc1C)/C(=N/NC(=O)c1ccccn1)CCC2,-93*,-2,-3%,-1%,i,4
N#C/C(=C\c1ccc(F)cc1)C(=O)Nc1ccccn1,7,-7,-1%,1%,17%,4
O=C(CSc1nnnn1C1CC1)Nc1cc(S(=O)(=O)N2CCCC2)ccc1Cl,7,1,-2%,.,i,4
Cc1ccc(Nc2nc(N)nc(CN3CCN(C)CC3)n2)cc1C,.,.,.,-1%,.,.
Cc1ccc(S(=O)(=O)NCC(=O)N(CCc2ccccc2)CC(=O)NCc2ccco2)cc1,-5,-75*,1%,1%,i,-9
CCCS(=O)(=O)NCCc1cc2cc(C)c(C)cc2[nH]c1=O,7,-1,4%,0%,i,-6
CCc1cc(SC#N)cc(C)c1N,-4,12,-1%,-1%,i,-74*
Cc1onc(-c2c(F)cccc2Cl)c1C(=O)N[C@@H]1C(=O)N2C(C(=O)O)C(C)(C)S[C@H]12 (stereo partly specified),.,-9,-4%,1%,-21%,15
CCC1CN(C(=O)N2CCC(C(=O)NCCc3ccccc3C)CC2)c2ccccc2O1 (stereo unspecified),-18,.,-5%,-3%,-30%,.
CC(C)Oc1cccc(C(=O)C2CCCN(Cc3cnc(N4CCOCC4)s3)C2)c1 (stereo unspecified),-65*,24,-2%,2%,-15%,11
Cc1ccc(C(C(=O)NCC2CCCO2)N(C(=O)c2snc(C(N)=O)c2N)c2ccc(C)c(C)c2)o1 (stereo unspecified),-76*,1,7%,2%,-8%,-20
O=C(CCc1nc2ccccc2c(=O)[nH]1)N1CCN(C/C=C/c2ccccc2)CC1,-18,2,-6%,3%,-19%,-4
COc1ccc(NC(=O)c2ccc3c(c2)NC(=O)CS3)cc1S(=O)(=O)Nc1ccc(Br)cc1,-3,7,-2%,-1%,i,-9
O=c1[nH]nc(-c2ccccc2)c2ccccc12,-9,-11,-3%,0%,i,-113*
CN1CCN(NC(=O)c2cc(S(=O)(=O)N3CCOCC3)c(Cl)cc2Cl)CC1,-1,18,-4%,27%,-25%,9
COc1ccc(C(=O)NCCCN2CCN(CCCNC(=O)c3ccc(OC)c(OC)c3)CC2)cc1OC,-75*,-5,-3%,0%,-11%,-3
CN1C(=O)/C(=C\C(=O)c2cccs2)c2ccccc21,-98*,-8,-13%,2%,-26%,-48
COc1ccccc1C(=O)NC(=S)Nc1ccc(NC(=O)c2ccco2)cc1,-31,11,-1%,-1%,-12%,-73*
Cc1ccc(CNC(=O)CCc2ccccc2)cc1,-1,-5,-2%,0%,-22%,7
CC(=O)c1c(C)nc2ccccc2c1N,3,-5,-3%,0%,0%,11
C/C(=N/NC(=O)c1ccc(Cn2cccn2)o1)c1cccc(NC(=O)c2ccncc2)c1,7,3,4%,2%,i,-19
CN(CC1CCCN(CCc2ccc(Cl)cc2)C1)C(=O)C(=O)c1ccco1 (stereo unspecified),15,-23,-4%,-2%,0%,-89*
COc1cc(/C=N/NC(=O)Cn2cnc3c2c(=O)n(C)c(=O)n3C)cc(OC)c1OC,-6,0,-3%,19%,i,-2
O=[N+]([O-])c1ccc(/C=C/C2=NN(c3ccccc3)C(c3ccco3)C2)cc1 (stereo unspecified),-12,?,-4%,5%,-12%,-100*
O=C(NCC(c1ccco1)N1CCCCC1)c1ccc(COc2ccccc2)cc1 (stereo unspecified),-21,25,-4%,1%,-11%,-17
SMILES,RXFP1 antag,KCNH2 WT inh,GRP78 ERSR act,RXFP1 ag,PTHR1 ag,KCNH2 3.1 block
CC(C)N(C(=O)CSc1nnc(NC(=O)Cc2cccs2)s1)C(C)C,2,-16,3%,-3%,i,-1
CCn1cc(CN2CCCC(CNS(=O)(=O)c3ccc(OC)cc3)C2)cn1 (stereo unspecified),-1,2,-4%,0%,i,.
Cc1ccc(NC(=O)CSc2ccc(C(N)=O)cc2[N+](=O)[O-])cc1C,-1,0,-1%,-1%,-48%,-78*
Ic1ccc(N2CCN(Cc3c[nH]c4ncccc34)CC2)cc1,.,-19,-3%,-1%,-24%,-79*
CCOC(=O)N1CCN(Cc2nc(N)nc(Nc3ccc(Oc4ccccc4)cc3)n2)CC1,-17,-32,-8%,0%,-19%,-89*
COc1ccc(C(=O)N2CCN(c3ccc(NC(=O)Cc4ccccc4)cc3)CC2)cc1,-16,-25,-6%,-1%,-39%,-83*
CC(=O)CCC(=O)NCCc1ccccc1F,-7,-11,7%,1%,-5%[57.5 µM],11
CCOC(=O)N1CCc2c(sc(NCc3ccc(OCC)cc3)c2C(=O)Nc2ccc(OC)cc2OC)C1,-19,.,.,2%,i,.
N#Cc1c(N2CCN(C(=O)c3ccccc3)CC2)nc(-c2ccccc2)c2c1CCCC2,-20,0,0%,4%,i,-9
O=C(COC(=O)C1COc2ccccc2O1)NC(=O)NC1CCCC1 (stereo unspecified),-7,-198*,2%,-1%,i,-143*
CCCCn1c(=O)[nH]c(=O)c2c1nc(Cn1ncc(Cl)c(Cl)c1=O)n2CCC,10,0,-19%,25µM*,-27%,-1
CCOc1ccc(S(=O)(=O)N(CC(=O)Nc2ccc3c(c2)OCO3)c2ccc(C)cc2)cc1,-14,.,0%,0%,-2%,.
Cc1ccc(C(=O)Nc2ccc(SC(F)F)cc2)s1,-73*,4,-1%,0%,-47%,-2
CCn1c(N2CCN(C(=O)Nc3ccc(F)cc3)CC2)nc2ccccc21,4,41,-7%,1%,-11%[57.5 µM],-4
CCn1c(-c2nn(-c3ccccc3)ccc2=O)n[nH]c1=S,10,+,-1%,0%,-11%,-10
C=CCn1c(NS(=O)(=O)c2ccccc2)c(S(=O)(=O)c2ccc(C)cc2)c2nc3ccccc3nc21,.,-16,0%,2%,-28%,-12
O=C(NNC(=O)c1ccccc1F)c1ccc(-c2ccc(Cl)cc2)o1,-87*,0,7%,0%,-4%,-1
COc1ccc(CN2CCN(Cc3ccc(C(F)(F)F)cc3)CC2)c(OC)c1,0,-41,-5%,5%,i,-101*
N=c1n(Cc2ccc(Cl)cc2)c2ccccc2n1CC(O)COc1ccccc1 (stereo unspecified),?,?,-13%,1%,-28%,-85*
